Hit rate of the full screen: of about 5,600 compounds, about 150 (2.7%) showed an effect of 50% or more. The full list was thinned out, with strong results kept by preference.

The test deals with T1, Protein deacetylase HDAC6 (Homo sapiens) (UniProt Q9UBN7).
T1 sequence (whole entry): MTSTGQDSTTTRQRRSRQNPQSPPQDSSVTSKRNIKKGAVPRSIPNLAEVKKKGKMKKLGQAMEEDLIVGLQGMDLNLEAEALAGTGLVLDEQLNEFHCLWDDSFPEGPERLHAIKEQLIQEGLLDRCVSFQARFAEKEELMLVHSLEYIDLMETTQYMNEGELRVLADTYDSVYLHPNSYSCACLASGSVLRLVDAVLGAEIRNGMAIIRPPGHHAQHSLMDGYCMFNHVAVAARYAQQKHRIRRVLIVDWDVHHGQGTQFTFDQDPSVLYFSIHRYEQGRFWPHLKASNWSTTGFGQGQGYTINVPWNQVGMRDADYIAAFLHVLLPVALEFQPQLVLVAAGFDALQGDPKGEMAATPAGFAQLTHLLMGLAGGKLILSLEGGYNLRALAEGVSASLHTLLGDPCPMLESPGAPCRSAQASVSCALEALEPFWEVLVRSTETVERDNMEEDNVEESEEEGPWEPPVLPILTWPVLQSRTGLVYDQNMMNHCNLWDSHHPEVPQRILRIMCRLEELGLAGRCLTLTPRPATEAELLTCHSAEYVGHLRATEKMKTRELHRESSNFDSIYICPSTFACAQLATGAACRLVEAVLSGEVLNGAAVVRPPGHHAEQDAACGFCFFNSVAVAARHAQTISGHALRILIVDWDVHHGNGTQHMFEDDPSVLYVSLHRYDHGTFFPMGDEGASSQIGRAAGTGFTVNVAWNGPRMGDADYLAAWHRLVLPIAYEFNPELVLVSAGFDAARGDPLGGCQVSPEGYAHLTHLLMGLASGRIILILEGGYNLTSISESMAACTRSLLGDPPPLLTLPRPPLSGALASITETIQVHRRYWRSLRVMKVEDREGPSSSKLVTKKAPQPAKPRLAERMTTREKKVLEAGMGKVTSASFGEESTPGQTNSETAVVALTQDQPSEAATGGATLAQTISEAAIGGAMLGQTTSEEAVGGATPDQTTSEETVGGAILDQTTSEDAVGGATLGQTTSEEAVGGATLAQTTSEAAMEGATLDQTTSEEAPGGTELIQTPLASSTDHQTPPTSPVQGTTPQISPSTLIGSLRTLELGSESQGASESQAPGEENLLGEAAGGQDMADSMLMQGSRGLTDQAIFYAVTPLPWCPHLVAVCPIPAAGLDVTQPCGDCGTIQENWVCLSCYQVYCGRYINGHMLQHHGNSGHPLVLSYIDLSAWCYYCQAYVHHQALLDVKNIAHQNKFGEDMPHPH
The note with it: at 10 µM.
Broadly, the inhibition is the relative decrease from the control value, in per cent. As for `CCC(C(=O)O)c1ccc(CC(C)C)cc1` (configuration not stated), the inhibition was 5.56%.
Consider `CSc1ccc(C(=O)N[C@@H]2CCCC[C@@H]2NC(=O)CNC(=O)c2cc(C(F)(F)F)ccc2NC(=O)NC(C)C)cc1`, for which the inhibition is -5.32%.
In the case of `CC/C(=C(\c1ccc(OCCN(C)C)cc1)c1cccc(O)c1)c1ccccc1` it was -4.47%; in that of `CCn1c(=O)c(-c2ccc(Cl)cc2Cl)cc2cnc(Nc3ccc(N4CCNCC4)c(F)c3)nc21`, -3.08%; in that of `Cn1ccc2cc(NC(=O)Nc3cccnc3)ccc21`, 39.6%.
In the case of `COc1ccccc1C(=O)Nc1cccc(NC(=O)c2cccc(C)c2)c1` it was 8.47%; in that of `CCOC(=O)c1ccc(N2NC(=O)/C(=C/c3ccc([N+](=O)[O-])o3)C2=O)cc1`, 3.77%.
On to `CSC1SC[C@H]2C(=O)N(C)[C@@H](C(C)C)C(=O)OC[C@@H](NC(=O)c3cnc4ccccc4n3)C(=O)N[C@@H](C)C(=O)N(C)[C@@H]1C(=O)N(C)[C@@H](C(C)C)C(=O)OC[C@@H](NC(=O)c1cnc3ccccc3n1)C(=O)N[C@@H](C)C(=O)N2C` (some centres not stated), for which the inhibition is -2.22%.
In the case of `CC1(C)Oc2ccc(C#N)cc2[C@H](N(Cc2ncc[nH]2)c2ccc(Cl)cc2)[C@H]1O`, the inhibition came out at 5.57%.
In the case of `CCCCc1ccc2[nH]c(NC(=O)OC)nc2c1`, the inhibition is 15.1%.
Consider `CCCCOc1nc(N)c2c(n1)N(Cc1cccc(CN3CCCC3)c1)CC(=O)N2`, for which the inhibition was 3.13%.
Take `CCCCOc1ccc(CC(=O)NO)cc1`: the inhibition was 75.5%.
`c1ccc(N2CCN(Cc3nc4ccccc4[nH]3)CC2)nc1`: the inhibition was 1.74%.
The figure for `O=C(O)c1cc([N+](=O)[O-])ccc1NCCCc1ccccc1` is 52.3%; for `CC(C)(Sc1ccncc1-c1ccc(C#N)c2ccccc12)C(=O)O` it is 2.75%; for `O=c1c(O)c(-c2ccc(O)c(O)c2)oc2cc(O)ccc12` it is 8.31%.
`Nc1ccn([C@@H]2O[C@@](CO)(CCl)[C@@H](O)[C@H]2F)c(=O)n1`: the inhibition is -1.66%.
Consider `O=C(Nc1ccc(Cl)cc1)Nc1cccc(-c2cccc(N3CCCC3)n2)c1`, for which the inhibition was -4.23%.
In the case of `CO[C@H]1CC[C@@H](C(=O)c2ccc3nc4c(cc3c2)CCCO4)CC1`, the inhibition came to 1.73%.
For the compound `CCC(CC)Nc1nc(C)c(-c2ccc(OC(F)(F)F)cc2OC)nc1OC`, the inhibition came out at -3.03%.
Take `CCNC(=O)/C=C/c1cccc(Br)c1`: the inhibition stood at 11.1%.
In the case of `COc1cc2c(NC3CCN(C4CCCCC4)CC3)nc(N3CCCN(C(C)C)CC3)nc2cc1OCCCN1CCCCC1`, the inhibition is -8.06%.
